Unmarked numbers belong to inactive results. Records with an inconclusive call do not appear. Activity calls are given as the source filed them. Calls follow the shape of the full dose curve.
target: Acetylcholinesterase (Homo sapiens) (UniProt P22303); experiment: Acetylcholinesterase (AChE) small molecule antagonists: enzyme-based qHTS assay (AID 1347397); conditions: Potency: AChE enzyme activity inhibition; outcome: AChE enzyme activity inhibition; series mostly up to 115 µM; activity change, negative = inhibition: at the top concentration; also: nearly all actives have a fitted effect of over 55% in size
Sequence (P22303 whole entry, looked up): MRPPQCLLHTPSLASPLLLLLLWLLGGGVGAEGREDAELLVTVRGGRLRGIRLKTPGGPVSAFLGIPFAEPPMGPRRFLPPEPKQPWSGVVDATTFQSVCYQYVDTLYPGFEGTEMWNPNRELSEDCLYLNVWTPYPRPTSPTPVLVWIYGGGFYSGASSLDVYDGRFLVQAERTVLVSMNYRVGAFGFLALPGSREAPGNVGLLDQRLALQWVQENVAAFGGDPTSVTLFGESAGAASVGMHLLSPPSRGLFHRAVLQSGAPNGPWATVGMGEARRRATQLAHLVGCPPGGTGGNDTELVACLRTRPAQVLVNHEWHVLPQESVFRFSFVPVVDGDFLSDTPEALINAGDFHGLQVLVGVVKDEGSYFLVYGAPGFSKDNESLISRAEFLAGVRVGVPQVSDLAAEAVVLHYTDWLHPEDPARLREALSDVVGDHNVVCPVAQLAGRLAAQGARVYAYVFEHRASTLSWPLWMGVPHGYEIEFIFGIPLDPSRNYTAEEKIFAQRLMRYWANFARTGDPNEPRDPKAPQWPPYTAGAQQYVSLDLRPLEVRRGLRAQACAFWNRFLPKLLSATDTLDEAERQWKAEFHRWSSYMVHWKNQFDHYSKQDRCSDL
Outline: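 Tox21 library chemicals are tested in qHTS format against recombinant human AChE. The enzyme, dispensed at 50 mU/mL, sits with compound for 30 min at room temperature. A DTNB–acetylthiocholine cocktail follows, and colour is read after 10 min.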
% is scaled to controls: 0 for no effect and ±100 for the full control effect.

Structure (SMILES) | activity change, negative = inhibition | Potency
C1CCN(CN2CCCCC2)CC1 | 0.824% | –
O=C(CCN1CCN(CCO)CC1)N1c2ccccc2Sc2ccc(C(F)(F)F)cc21 | 0.787% [at 53 µM] | –
Nc1nc2ccc([N+](=O)[O-])cc2s1 | 7.98% | –
O=Cc1ccc(Cl)c([N+](=O)[O-])c1 | -11.7% | –
COC(=O)c1ccccc1OC | -3.42% | –
COC(=O)C1=C(C)NC(C)=C(C(=O)OCCc2ccc(N3CCN(C(c4ccccc4)c4ccccc4)CC3)cc2)C1c1cccc([N+](=O)[O-])c1 (stereo unspecified) | -2.5% [at 53 µM] | –
CCCCOCCOCCSC#N | – | inactive
CC1(C)C(=O)N(Br)C(=O)N1Br | 2.52% | –
C[Si]1(C)O[Si](C)(C)O[Si](C)(C)O[Si](C)(C)O[Si](C)(C)O1 | 0.145% | –
Brc1ccccn1 | 0.273% | –
CC(C)(O)C(=O)c1ccccc1 | 1.03% | –
COc1cc(/C=C/C(=O)CC(=O)/C=C/c2ccc(O)c(OC)c2)ccc1O | 27.3% | –
O=S(=O)(O)CCCN1CCOCC1 | -1.26% | –
CC1(C)CC(OC(=O)CCCCCCCCC(=O)OC2CC(C)(C)NC(C)(C)C2)CC(C)(C)N1 | 1.77% [at 23.6 µM] | –
CCc1cc(C(C)(C)C)c(O)c(C(C)(C)C)c1 | – | inactive
CN(C)Cc1ccccc1 | -3.54% | –
NC(=O)c1ccccc1Cl | 0.143% | –
COc1ccc(/C(C)=C/C(=O)O)c(OC)c1 | 0.137% [at 53 µM] | –
O=C(O)CCCCCCCCCC(=O)O | 0.389% | –

Structure (SMILES) | activity change, negative = inhibition | Potency
O=C(NCC1CN(c2ccc(N3CCOCC3=O)cc2)C(=O)O1)c1ccc(Cl)s1 (stereo unspecified) | 0.406% [at 53 µM] | –
CO[Si](CCCOCC1CO1)(OC)OC (stereo unspecified) | – | inactive
CC1(C)S[C@@H]2[C@H](NC(=O)[C@H](N)c3ccccc3)C(=O)N2[C@H]1C(=O)O | – | inactive
Cc1cc(NC(=O)C(=O)O)cc(C)c1Oc1ccc(O)c2c1CCC2 | 2.23% | –
O=[N+]([O-])c1cccc(C(F)(F)F)c1 | 0.143% | –
CCCCCCC(C)OC(=O)COc1nc(F)c(Cl)c(N)c1Cl (stereo unspecified) | -8.51% | –
CC1(C)S[C@@H]2[C@H](NC(=O)C(C(=O)O)c3ccccc3)C(=O)N2[C@H]1C(=O)O (stereo partly specified) | 0.491% [at 53 µM] | –
O=C(O)CCC(=O)C(=O)O | -0.172% | –
C=C1CC[C@H](O)C/C1=C\C=C1/CCC[C@]2(C)[C@@H]([C@H](C)CCCC(C)C)CC[C@@H]12 | -1.5% | –
C[Si](C)O[Si](C)(C)O[Si](C)(C)O[Si](C)C | -1.05% | –
CCC(C)CO (stereo unspecified) | – | inactive
CN(C)CCN(C)CCN(C)C | -6.14% | –
Clc1ccc(C(c2ccccc2Cl)C(Cl)Cl)cc1 (stereo unspecified) | – | inactive
COC(=O)c1ccccc1O | – | inactive
Cc1cccc2c1ccc1ccccc12 | 1.22% | –
O=c1[nH]nc(-c2ccc([N+](=O)[O-])o2)o1 | 7.95% | –
Cc1noc(NS(=O)(=O)c2ccc(N)cc2)c1C | – | inactive
CCCCCCCC(=O)OC | – | inactive
CCCCCCCCCCCCS | – | inactive

target: Acetylcholinesterase (Homo sapiens) (UniProt P22303); experiment: Acetylcholinesterase (AChE) small molecule antagonists: fluorescence cell-based qHTS assay (AID 1347398); conditions: SH-SY5Y cells; Potency: AChE activity; outcome: AChE activity; series mostly up to 115 µM; activity change, negative = inhibition: at the top concentration; also: nearly all actives have a fitted effect of over 50% in size
Outline: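 Cellular AChE inhibition: SH-SY5Y cells treated with test chemical for 30 min at 37 C, then acetylthiocholine hydrolysis followed over 40 min at room temperature via thiocholine-reactive Thiolite Green fluorescence (490/520 nm).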

Structure (SMILES) | activity change, negative = inhibition | Potency
C1CCN(CN2CCCCC2)CC1 | 3.57% | –
O=C(CCN1CCN(CCO)CC1)N1c2ccccc2Sc2ccc(C(F)(F)F)cc21 | -3.05% [at 53.7 µM] | –
Nc1nc2ccc([N+](=O)[O-])cc2s1 | -1.74% | –
O=Cc1ccc(Cl)c([N+](=O)[O-])c1 | -16.8% | –
COC(=O)c1ccccc1OC | 3.44% | –
COC(=O)C1=C(C)NC(C)=C(C(=O)OCCc2ccc(N3CCN(C(c4ccccc4)c4ccccc4)CC3)cc2)C1c1cccc([N+](=O)[O-])c1 (stereo unspecified) | -10% [at 53.7 µM] | –
CCCCOCCOCCSC#N | – | inactive
CC1(C)C(=O)N(Br)C(=O)N1Br | 4.18% | –
C[Si]1(C)O[Si](C)(C)O[Si](C)(C)O[Si](C)(C)O[Si](C)(C)O1 | 4.27% | –
Brc1ccccn1 | 7.17% | –
CC(C)(O)C(=O)c1ccccc1 | -1.54% | –
COc1cc(/C=C/C(=O)CC(=O)/C=C/c2ccc(O)c(OC)c2)ccc1O | -10.2% | –
O=S(=O)(O)CCCN1CCOCC1 | 4.42% | –
CC1(C)CC(OC(=O)CCCCCCCCC(=O)OC2CC(C)(C)NC(C)(C)C2)CC(C)(C)N1 | -14.4% [at 23.8 µM] | –
CCc1cc(C(C)(C)C)c(O)c(C(C)(C)C)c1 | – | inactive
CN(C)Cc1ccccc1 | 4.4% | –
NC(=O)c1ccccc1Cl | -5.41% | –
COc1ccc(/C(C)=C/C(=O)O)c(OC)c1 | 7.6% [at 53.7 µM] | –
O=C(O)CCCCCCCCCC(=O)O | 1.46% | –

Structure (SMILES) | activity change, negative = inhibition | Potency
O=C(NCC1CN(c2ccc(N3CCOCC3=O)cc2)C(=O)O1)c1ccc(Cl)s1 (stereo unspecified) | 2.49% [at 53.7 µM] | –
CO[Si](CCCOCC1CO1)(OC)OC (stereo unspecified) | – | inactive
CC1(C)S[C@@H]2[C@H](NC(=O)[C@H](N)c3ccccc3)C(=O)N2[C@H]1C(=O)O | – | inactive
Cc1cc(NC(=O)C(=O)O)cc(C)c1Oc1ccc(O)c2c1CCC2 | -0.881% | –
O=[N+]([O-])c1cccc(C(F)(F)F)c1 | 1.42% | –
CCCCCCC(C)OC(=O)COc1nc(F)c(Cl)c(N)c1Cl (stereo unspecified) | -0.28% | –
CC1(C)S[C@@H]2[C@H](NC(=O)C(C(=O)O)c3ccccc3)C(=O)N2[C@H]1C(=O)O (stereo partly specified) | 0.625% [at 53.7 µM] | –
O=C(O)CCC(=O)C(=O)O | 6.43% | –
C=C1CC[C@H](O)C/C1=C\C=C1/CCC[C@]2(C)[C@@H]([C@H](C)CCCC(C)C)CC[C@@H]12 | -11.3% | –
C[Si](C)O[Si](C)(C)O[Si](C)(C)O[Si](C)C | 0.591% | –
CCC(C)CO (stereo unspecified) | – | inactive
CN(C)CCN(C)CCN(C)C | -11.3% | –
Clc1ccc(C(c2ccccc2Cl)C(Cl)Cl)cc1 (stereo unspecified) | – | inactive
COC(=O)c1ccccc1O | – | inactive
Cc1cccc2c1ccc1ccccc12 | 0.787% | –
O=c1[nH]nc(-c2ccc([N+](=O)[O-])o2)o1 | -1.74% | –
Cc1noc(NS(=O)(=O)c2ccc(N)cc2)c1C | – | inactive
CCCCCCCC(=O)OC | – | inactive
CCCCCCCCCCCCS | – | inactive

— PubChem BioAssay (Tox21)
